Reference: the supplement of paper PMC7411054

Legend:
Experiment in all cases: phenotypically active (imaging signature differs from DMSO and reproducible) at any of 0.3-9 uM (binary (1 = active, 0 = inactive)); higher = active
Conditions in all cases: treatment time: 24 h
A549-ACTB-RAB5A = test system: A549-ACTB-RAB5A
How it was run: (§1)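 Two criteria together defined phenotypic activity: deviation and reproducibility. Deviation meant ≥3 of 4 wells beyond the 95th percentile of Euclidean distances in solvent control wells, and reproducibility meant a median replicate Pearson correlation above the 95th percentile of non-replicates. Wells had been treated for 24 h at 0.3, 1, 3 or 9 µM in fifteen gene-edited A549, HepG2 and WPMY1 reporter lines before live imaging.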

A549-CANX-COX4 = test system: A549-CANX-COX4
How it was run: as §1

A549-GM130-SQSTM1 = test system: A549-GM130-SQSTM1
How it was run: as §1

A549-TP53BP1-CLTA = test system: A549-TP53BP1-CLTA
How it was run: as §1

A549-TUBA1B-RELA = test system: A549-TUBA1B-RELA
How it was run: as §1

HepG2-ACTB-RAB5A = test system: HepG2-ACTB-RAB5A
How it was run: as §1

HepG2-CANX-COX4 = test system: HepG2-CANX-COX4
How it was run: as §1

HepG2-GM130-SQSTM1 = test system: HepG2-GM130-SQSTM1
How it was run: as §1

HepG2-TP53BP1-CLTA = test system: HepG2-TP53BP1-CLTA
How it was run: as §1

HepG2-TUBA1B-RELA = test system: HepG2-TUBA1B-RELA
How it was run: as §1

WPMY1-ACTB-RAB5A = test system: WPMY1-ACTB-RAB5A
How it was run: as §1

WPMY1-CANX-COX4 = test system: WPMY1-CANX-COX4
How it was run: as §1

WPMY1-GM130-SQSTM1 = test system: WPMY1-GM130-SQSTM1
How it was run: as §1

WPMY1-TP53BP1-CLTA = test system: WPMY1-TP53BP1-CLTA
How it was run: as §1

WPMY1-TUBA1B-RELA = test system: WPMY1-TUBA1B-RELA
How it was run: as §1

Measured: phenotypically active

COc1ccccc1OCC(O)COC(N)=O (stereo not given) [methocarbamol]
inactive: A549-ACTB-RAB5A 0 | A549-CANX-COX4 0 | A549-GM130-SQSTM1 0 | A549-TP53BP1-CLTA 0 | A549-TUBA1B-RELA 0 | HepG2-ACTB-RAB5A 0 | HepG2-CANX-COX4 0 | HepG2-GM130-SQSTM1 0 | HepG2-TP53BP1-CLTA 0 | HepG2-TUBA1B-RELA 0 | WPMY1-ACTB-RAB5A 0 | WPMY1-CANX-COX4 0 | WPMY1-GM130-SQSTM1 0 | WPMY1-TP53BP1-CLTA 0 | WPMY1-TUBA1B-RELA 0

C[N+](C)(CCCCCC[N+](C)(C)CCCN1C(=O)c2ccccc2C1=O)CCCN1C(=O)c2ccccc2C1=O [W-84 dibromide]
inactive: A549-ACTB-RAB5A 0 | A549-CANX-COX4 0 | A549-GM130-SQSTM1 0 | A549-TP53BP1-CLTA 0 | A549-TUBA1B-RELA 0 | HepG2-ACTB-RAB5A 0 | HepG2-CANX-COX4 0 | HepG2-GM130-SQSTM1 0 | HepG2-TP53BP1-CLTA 0 | HepG2-TUBA1B-RELA 0 | WPMY1-ACTB-RAB5A 0 | WPMY1-CANX-COX4 0 | WPMY1-GM130-SQSTM1 0 | WPMY1-TP53BP1-CLTA 0 | WPMY1-TUBA1B-RELA 0

Nc1c2c(nc3ccccc13)CCCC2 [tacrine]
inactive: A549-ACTB-RAB5A 0 | A549-CANX-COX4 0 | A549-GM130-SQSTM1 0 | A549-TP53BP1-CLTA 0 | A549-TUBA1B-RELA 0 | HepG2-ACTB-RAB5A 0 | HepG2-CANX-COX4 0 | HepG2-GM130-SQSTM1 0 | HepG2-TP53BP1-CLTA 0 | HepG2-TUBA1B-RELA 0 | WPMY1-ACTB-RAB5A 0 | WPMY1-CANX-COX4 0 | WPMY1-GM130-SQSTM1 0 | WPMY1-TP53BP1-CLTA 0 | WPMY1-TUBA1B-RELA 0

C[C@H](CCC(=O)NCC(=O)O)[C@H]1CC[C@H]2[C@@H]3[C@H](O)C[C@@H]4C[C@H](O)CC[C@]4(C)[C@H]3C[C@H](O)[C@]12C [Glycocholic acid]
inactive: A549-ACTB-RAB5A 0 | A549-CANX-COX4 0 | A549-GM130-SQSTM1 0 | A549-TP53BP1-CLTA 0 | A549-TUBA1B-RELA 0 | HepG2-ACTB-RAB5A 0 | HepG2-CANX-COX4 0 | HepG2-GM130-SQSTM1 0 | HepG2-TP53BP1-CLTA 0 | HepG2-TUBA1B-RELA 0 | WPMY1-ACTB-RAB5A 0 | WPMY1-CANX-COX4 0 | WPMY1-GM130-SQSTM1 0 | WPMY1-TP53BP1-CLTA 0 | WPMY1-TUBA1B-RELA 0

CC(C)(Sc1ccc(CCN(CCCCC2CCCCC2)C(=O)NC2CCCCC2)cc1)C(=O)O
inactive: A549-ACTB-RAB5A 0 | A549-CANX-COX4 0 | A549-GM130-SQSTM1 0 | A549-TP53BP1-CLTA 0 | A549-TUBA1B-RELA 0 | HepG2-ACTB-RAB5A 0 | HepG2-CANX-COX4 0 | HepG2-GM130-SQSTM1 0 | HepG2-TP53BP1-CLTA 0 | HepG2-TUBA1B-RELA 0 | WPMY1-ACTB-RAB5A 0 | WPMY1-CANX-COX4 0 | WPMY1-GM130-SQSTM1 0 | WPMY1-TP53BP1-CLTA 0 | WPMY1-TUBA1B-RELA 0

COc1cc(C#N)ccc1S(=O)(=O)Nc1ccc2c(c1)cc(C)c(=O)n2C
inactive: A549-ACTB-RAB5A 0 | A549-CANX-COX4 0 | A549-GM130-SQSTM1 0 | A549-TP53BP1-CLTA 0 | A549-TUBA1B-RELA 0 | HepG2-ACTB-RAB5A 0 | HepG2-CANX-COX4 0 | HepG2-GM130-SQSTM1 0 | HepG2-TP53BP1-CLTA 0 | HepG2-TUBA1B-RELA 0 | WPMY1-ACTB-RAB5A 0 | WPMY1-CANX-COX4 0 | WPMY1-GM130-SQSTM1 0 | WPMY1-TP53BP1-CLTA 0 | WPMY1-TUBA1B-RELA 0

CCOC(=O)C1=C(C)NC(=S)N[C@H]1c1cccc(O)c1 [Monastrol]
inactive: A549-ACTB-RAB5A 0 | A549-CANX-COX4 0 | A549-GM130-SQSTM1 0 | A549-TP53BP1-CLTA 0 | A549-TUBA1B-RELA 0 | HepG2-ACTB-RAB5A 0 | HepG2-CANX-COX4 0 | HepG2-GM130-SQSTM1 0 | HepG2-TP53BP1-CLTA 0 | HepG2-TUBA1B-RELA 0 | WPMY1-ACTB-RAB5A 0 | WPMY1-CANX-COX4 0 | WPMY1-GM130-SQSTM1 0 | WPMY1-TP53BP1-CLTA 0 | WPMY1-TUBA1B-RELA 0

OCCn1cc(-c2cnc3nnn(Cc4ccc5ncccc5c4)c3n2)cn1
inactive: A549-ACTB-RAB5A 0 | A549-CANX-COX4 0 | A549-GM130-SQSTM1 0 | A549-TP53BP1-CLTA 0 | A549-TUBA1B-RELA 0 | HepG2-ACTB-RAB5A 0 | HepG2-CANX-COX4 0 | HepG2-GM130-SQSTM1 0 | HepG2-TP53BP1-CLTA 0 | HepG2-TUBA1B-RELA 0 | WPMY1-ACTB-RAB5A 0 | WPMY1-CANX-COX4 0 | WPMY1-GM130-SQSTM1 0 | WPMY1-TP53BP1-CLTA 0 | WPMY1-TUBA1B-RELA 0

C[C@]1(OC(=O)/C=C/c2ccccc2)C[C@@H](O)[C@]2(O)C=CO[C@@H](O[C@@H]3O[C@H](CO)[C@@H](O)[C@H](O)[C@H]3O)[C@@H]21 [Harpagoside]
inactive: A549-ACTB-RAB5A 0 | A549-CANX-COX4 0 | A549-GM130-SQSTM1 0 | A549-TP53BP1-CLTA 0 | A549-TUBA1B-RELA 0 | HepG2-ACTB-RAB5A 0 | HepG2-CANX-COX4 0 | HepG2-GM130-SQSTM1 0 | HepG2-TP53BP1-CLTA 0 | HepG2-TUBA1B-RELA 0 | WPMY1-ACTB-RAB5A 0 | WPMY1-CANX-COX4 0 | WPMY1-GM130-SQSTM1 0 | WPMY1-TP53BP1-CLTA 0 | WPMY1-TUBA1B-RELA 0

CC(C)(Oc1ccc(C2CC2(Cl)Cl)cc1)C(=O)O (stereo not given) [ciprofibrate]
inactive: A549-ACTB-RAB5A 0 | A549-CANX-COX4 0 | A549-GM130-SQSTM1 0 | A549-TP53BP1-CLTA 0 | A549-TUBA1B-RELA 0 | HepG2-ACTB-RAB5A 0 | HepG2-CANX-COX4 0 | HepG2-GM130-SQSTM1 0 | HepG2-TP53BP1-CLTA 0 | HepG2-TUBA1B-RELA 0 | WPMY1-ACTB-RAB5A 0 | WPMY1-CANX-COX4 0 | WPMY1-GM130-SQSTM1 0 | WPMY1-TP53BP1-CLTA 0 | WPMY1-TUBA1B-RELA 0

O=C1CCC[C@@H]2[C@H]3CCC[N+]4([O-])CCC[C@@H](CN12)[C@@H]34 (stereo not given in full) [Oxymatrine]
inactive: A549-ACTB-RAB5A 0 | A549-CANX-COX4 0 | A549-GM130-SQSTM1 0 | A549-TP53BP1-CLTA 0 | A549-TUBA1B-RELA 0 | HepG2-ACTB-RAB5A 0 | HepG2-CANX-COX4 0 | HepG2-GM130-SQSTM1 0 | HepG2-TP53BP1-CLTA 0 | HepG2-TUBA1B-RELA 0 | WPMY1-ACTB-RAB5A 0 | WPMY1-CANX-COX4 0 | WPMY1-GM130-SQSTM1 0 | WPMY1-TP53BP1-CLTA 0 | WPMY1-TUBA1B-RELA 0

C(=C/c1ccccc1)/CN1CCN(C(c2ccccc2)c2ccccc2)CC1 [cinnarazine]
inactive: A549-ACTB-RAB5A 0 | A549-CANX-COX4 0 | A549-GM130-SQSTM1 0 | A549-TP53BP1-CLTA 0 | A549-TUBA1B-RELA 0 | HepG2-ACTB-RAB5A 0 | HepG2-CANX-COX4 0 | HepG2-GM130-SQSTM1 0 | HepG2-TP53BP1-CLTA 0 | HepG2-TUBA1B-RELA 0 | WPMY1-ACTB-RAB5A 0 | WPMY1-CANX-COX4 0 | WPMY1-GM130-SQSTM1 0 | WPMY1-TP53BP1-CLTA 0 | WPMY1-TUBA1B-RELA 0
